Publication PMC7862700, “An all-to-all approach to the identification of sequence-specific readers for epigenetic DNA modifications on cytosine”

Columns and labels:
Assay in all cases: DAPPL (digital affinity profiling via proximity ligation, sequencing); 10 mM Tris-HCl pH 7.5, 50 mM NaCl, 1 mM DTT, 4% glycerol, room temperature, 30 min; GST-TFs on glutathione beads, 16-mer random dsDNA library, 0.1% formaldehyde crosslink after washing; high values mean tight binding
[1] = biological target: T1, FEV (Homo sapiens, UniProt Q99581 1-238); conditions: protein: recombinant; tags: N-terminal GST; dsDNA, one strand shown
T1 sequence: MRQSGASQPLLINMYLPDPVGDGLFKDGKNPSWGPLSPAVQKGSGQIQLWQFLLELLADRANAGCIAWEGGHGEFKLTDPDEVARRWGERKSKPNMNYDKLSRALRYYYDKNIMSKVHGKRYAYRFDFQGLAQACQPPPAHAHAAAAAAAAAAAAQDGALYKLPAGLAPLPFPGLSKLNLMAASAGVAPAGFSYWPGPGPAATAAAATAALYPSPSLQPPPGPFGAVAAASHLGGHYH
Method in brief: (§1)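 In yeast, human transcription factors were expressed with a GST fusion, then pulled down on glutathione beads and given DNA barcodes. Pooled with a tag-only sample, they were exposed to 200 nmole of a 16-mer random double-stranded DNA library (Tris/NaCl/DTT/glycerol buffer, room temperature, 30 min), washed, crosslinked with 0.1% formaldehyde, proximity-ligated using BsaI/T4 ligase for 1 h at 37 °C, PCR-amplified and read on an Illumina NextSeq500. Each hexamer's frequency of reads for a factor, divided by the matching frequency for the tag-only sample, gives the binding signal.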

[2] = biological target: ETV5 (Homo sapiens, UniProt P41161 1-510); conditions: protein: recombinant; tags: N-terminal GST; dsDNA, one strand shown
Method in brief: as §1

[3] = biological target: HSF1 (Homo sapiens, UniProt Q00613 1-529); conditions: protein: recombinant; tags: N-terminal GST; chain copies: 3; dsDNA, one strand shown
Method in brief: as §1

[4] = biological target: T2, SPIC (Homo sapiens, UniProt Q8N5J4 1-248); conditions: protein: recombinant; tags: N-terminal GST; dsDNA, one strand shown
T2 sequence: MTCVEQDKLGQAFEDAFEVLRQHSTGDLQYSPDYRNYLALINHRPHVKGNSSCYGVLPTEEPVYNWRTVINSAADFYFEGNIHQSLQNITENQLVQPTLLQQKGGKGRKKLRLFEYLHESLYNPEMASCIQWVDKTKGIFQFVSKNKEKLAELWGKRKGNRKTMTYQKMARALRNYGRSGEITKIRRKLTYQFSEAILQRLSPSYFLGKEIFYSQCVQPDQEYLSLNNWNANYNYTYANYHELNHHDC
Method in brief: as §1

[5] = biological target: ELF4 (Homo sapiens, UniProt Q99607 1-663); conditions: protein: recombinant; tags: N-terminal GST; dsDNA, one strand shown
Method in brief: as §1

[6] = biological target: T3, ELK4 (Homo sapiens, UniProt P28324-2 1-405); conditions: protein: recombinant; tags: N-terminal GST; dsDNA, one strand shown
T3 sequence: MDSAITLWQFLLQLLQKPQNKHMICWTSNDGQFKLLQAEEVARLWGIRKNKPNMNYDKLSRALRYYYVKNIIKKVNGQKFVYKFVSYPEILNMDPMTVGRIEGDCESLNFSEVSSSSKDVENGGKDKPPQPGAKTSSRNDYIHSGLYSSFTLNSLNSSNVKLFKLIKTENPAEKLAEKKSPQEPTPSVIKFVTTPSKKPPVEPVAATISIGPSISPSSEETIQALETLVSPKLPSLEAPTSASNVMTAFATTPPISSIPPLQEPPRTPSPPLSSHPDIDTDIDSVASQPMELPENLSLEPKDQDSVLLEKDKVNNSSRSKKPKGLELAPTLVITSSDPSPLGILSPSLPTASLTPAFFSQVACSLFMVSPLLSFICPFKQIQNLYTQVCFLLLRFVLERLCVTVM
Method in brief: as §1

[7] = biological target: T4, ETV2 (Homo sapiens, UniProt O00321 1-342); conditions: protein: recombinant; tags: N-terminal GST; dsDNA, one strand shown
T4 sequence: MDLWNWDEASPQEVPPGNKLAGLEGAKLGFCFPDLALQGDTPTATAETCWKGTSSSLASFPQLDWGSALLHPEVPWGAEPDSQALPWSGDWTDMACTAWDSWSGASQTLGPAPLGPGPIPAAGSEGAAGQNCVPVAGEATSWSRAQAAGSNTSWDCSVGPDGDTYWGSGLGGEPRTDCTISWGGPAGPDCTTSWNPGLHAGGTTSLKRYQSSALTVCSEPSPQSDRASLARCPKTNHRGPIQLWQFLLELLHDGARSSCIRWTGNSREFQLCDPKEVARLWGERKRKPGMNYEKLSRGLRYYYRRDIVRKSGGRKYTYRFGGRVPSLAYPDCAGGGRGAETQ
Method in brief: as §1

[8] = biological target: T5, ELF3 (Homo sapiens, UniProt P78545 1-371); conditions: protein: recombinant; tags: N-terminal GST; dsDNA, one strand shown
T5 sequence: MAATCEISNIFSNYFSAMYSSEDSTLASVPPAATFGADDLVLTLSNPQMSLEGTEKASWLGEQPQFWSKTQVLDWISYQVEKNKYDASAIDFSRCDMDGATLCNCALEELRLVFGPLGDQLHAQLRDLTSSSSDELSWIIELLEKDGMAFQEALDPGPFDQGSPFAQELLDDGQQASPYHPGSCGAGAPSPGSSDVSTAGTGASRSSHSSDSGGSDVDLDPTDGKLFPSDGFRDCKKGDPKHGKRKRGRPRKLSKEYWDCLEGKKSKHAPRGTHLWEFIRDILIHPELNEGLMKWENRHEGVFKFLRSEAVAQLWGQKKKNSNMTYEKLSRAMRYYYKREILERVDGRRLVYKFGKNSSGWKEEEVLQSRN
Method in brief: as §1

[9] = biological target: CRX (Homo sapiens, UniProt O43186 1-299); conditions: protein: recombinant; tags: N-terminal GST; dsDNA, one strand shown
Method in brief: as §1

[10] = biological target: ETV1 (Homo sapiens, UniProt P50549 1-477); conditions: protein: recombinant; tags: N-terminal GST; dsDNA, one strand shown
Method in brief: as §1

[11] = biological target: T6, ERF (Homo sapiens, UniProt P50548 1-548); conditions: protein: recombinant; tags: N-terminal GST; dsDNA, one strand shown
T6 sequence: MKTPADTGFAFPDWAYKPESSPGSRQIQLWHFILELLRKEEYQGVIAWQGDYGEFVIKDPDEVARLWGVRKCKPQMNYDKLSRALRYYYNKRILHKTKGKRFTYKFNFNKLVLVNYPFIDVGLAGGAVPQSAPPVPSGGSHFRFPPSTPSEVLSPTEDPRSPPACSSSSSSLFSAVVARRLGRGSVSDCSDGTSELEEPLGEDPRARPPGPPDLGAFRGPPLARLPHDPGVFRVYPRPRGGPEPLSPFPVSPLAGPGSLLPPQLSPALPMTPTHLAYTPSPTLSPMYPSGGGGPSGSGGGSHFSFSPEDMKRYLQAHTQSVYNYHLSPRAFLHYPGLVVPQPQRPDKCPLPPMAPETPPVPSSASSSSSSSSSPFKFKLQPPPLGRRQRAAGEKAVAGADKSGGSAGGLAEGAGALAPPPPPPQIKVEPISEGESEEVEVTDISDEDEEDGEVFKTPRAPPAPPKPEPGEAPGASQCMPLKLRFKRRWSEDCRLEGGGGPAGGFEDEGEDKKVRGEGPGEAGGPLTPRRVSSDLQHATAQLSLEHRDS
Method in brief: as §1

[12] = biological target: T7, ETV3L (Homo sapiens, UniProt Q6ZN32 1-361); conditions: protein: recombinant; tags: N-terminal GST; dsDNA, one strand shown
T7 sequence: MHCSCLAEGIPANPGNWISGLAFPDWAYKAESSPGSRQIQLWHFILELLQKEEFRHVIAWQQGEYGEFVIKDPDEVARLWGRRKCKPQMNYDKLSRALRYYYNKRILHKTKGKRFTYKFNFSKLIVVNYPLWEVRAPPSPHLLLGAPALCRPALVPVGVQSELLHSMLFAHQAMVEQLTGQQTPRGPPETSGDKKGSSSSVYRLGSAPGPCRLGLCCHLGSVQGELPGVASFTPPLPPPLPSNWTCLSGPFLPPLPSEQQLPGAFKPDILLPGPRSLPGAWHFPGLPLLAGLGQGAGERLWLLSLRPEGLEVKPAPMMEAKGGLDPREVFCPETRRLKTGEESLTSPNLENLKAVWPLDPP
Method in brief: as §1

[13] = biological target: T8, ETS2 (Homo sapiens, UniProt P15036 1-469); conditions: protein: recombinant; tags: N-terminal GST; dsDNA, one strand shown
T8 sequence: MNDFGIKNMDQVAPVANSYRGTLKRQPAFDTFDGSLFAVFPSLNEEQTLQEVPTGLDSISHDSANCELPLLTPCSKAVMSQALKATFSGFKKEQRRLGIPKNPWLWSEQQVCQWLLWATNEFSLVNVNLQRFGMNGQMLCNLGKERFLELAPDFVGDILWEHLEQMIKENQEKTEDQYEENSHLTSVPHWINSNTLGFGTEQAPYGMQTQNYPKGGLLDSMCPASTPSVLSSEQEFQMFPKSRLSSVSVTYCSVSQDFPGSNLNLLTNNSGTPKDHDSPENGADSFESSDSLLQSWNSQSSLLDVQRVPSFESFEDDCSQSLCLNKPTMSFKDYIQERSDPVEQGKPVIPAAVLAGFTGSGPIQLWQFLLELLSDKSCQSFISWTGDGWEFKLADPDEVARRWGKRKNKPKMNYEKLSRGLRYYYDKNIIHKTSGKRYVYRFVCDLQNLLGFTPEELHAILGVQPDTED
Method in brief: as §1

[14] = biological target: T9, SPDEF (Homo sapiens, UniProt O95238 1-335); conditions: protein: recombinant; tags: N-terminal GST; dsDNA, one strand shown
T9 sequence: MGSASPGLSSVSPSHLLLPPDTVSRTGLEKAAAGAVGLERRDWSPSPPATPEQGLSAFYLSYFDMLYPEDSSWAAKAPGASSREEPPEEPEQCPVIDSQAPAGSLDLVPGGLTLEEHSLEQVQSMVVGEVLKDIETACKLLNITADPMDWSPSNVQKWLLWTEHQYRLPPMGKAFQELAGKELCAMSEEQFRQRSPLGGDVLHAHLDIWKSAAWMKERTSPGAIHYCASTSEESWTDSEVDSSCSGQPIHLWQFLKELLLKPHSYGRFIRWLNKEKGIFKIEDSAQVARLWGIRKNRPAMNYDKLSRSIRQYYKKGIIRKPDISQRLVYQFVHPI
Method in brief: as §1

[15] = biological target: T10, ETV7 (Homo sapiens, UniProt Q9Y603 1-341); conditions: protein: recombinant; tags: N-terminal GST; dsDNA, one strand shown
T10 sequence: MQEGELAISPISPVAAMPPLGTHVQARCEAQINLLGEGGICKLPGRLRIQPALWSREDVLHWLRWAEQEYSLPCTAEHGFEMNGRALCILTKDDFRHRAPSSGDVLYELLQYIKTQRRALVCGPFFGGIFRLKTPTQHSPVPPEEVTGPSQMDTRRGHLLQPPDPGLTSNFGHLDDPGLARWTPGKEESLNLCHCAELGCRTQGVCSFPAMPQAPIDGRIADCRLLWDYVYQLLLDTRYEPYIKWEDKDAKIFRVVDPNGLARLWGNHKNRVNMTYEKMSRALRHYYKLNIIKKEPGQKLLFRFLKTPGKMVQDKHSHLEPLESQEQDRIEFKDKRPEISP
Method in brief: as §1

[16] = biological target: T11, ELF5 (Homo sapiens, UniProt Q9UKW6-2 1-255); conditions: protein: recombinant; tags: N-terminal GST; dsDNA, one strand shown
T11 sequence: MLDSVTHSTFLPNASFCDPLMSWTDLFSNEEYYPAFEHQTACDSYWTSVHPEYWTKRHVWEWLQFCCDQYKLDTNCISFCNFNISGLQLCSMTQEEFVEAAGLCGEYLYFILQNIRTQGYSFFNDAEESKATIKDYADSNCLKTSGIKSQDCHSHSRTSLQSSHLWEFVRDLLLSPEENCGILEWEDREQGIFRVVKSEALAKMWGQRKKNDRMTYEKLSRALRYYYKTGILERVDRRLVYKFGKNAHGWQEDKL
Method in brief: as §1

[17] = biological target: T12, ETV3 (Homo sapiens, UniProt P41162-2 1-143); conditions: protein: recombinant; tags: N-terminal GST; dsDNA, one strand shown
T12 sequence: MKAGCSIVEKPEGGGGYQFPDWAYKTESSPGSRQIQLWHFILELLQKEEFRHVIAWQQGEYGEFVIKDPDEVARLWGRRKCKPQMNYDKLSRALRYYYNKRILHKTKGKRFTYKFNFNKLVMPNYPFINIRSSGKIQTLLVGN
Method in brief: as §1

[18] = biological target: ETV6 (Homo sapiens, UniProt P41212 1-452); conditions: protein: recombinant; tags: N-terminal GST; dsDNA, one strand shown
Method in brief: as §1

Sequence of ETV5 (P41161 whole entry): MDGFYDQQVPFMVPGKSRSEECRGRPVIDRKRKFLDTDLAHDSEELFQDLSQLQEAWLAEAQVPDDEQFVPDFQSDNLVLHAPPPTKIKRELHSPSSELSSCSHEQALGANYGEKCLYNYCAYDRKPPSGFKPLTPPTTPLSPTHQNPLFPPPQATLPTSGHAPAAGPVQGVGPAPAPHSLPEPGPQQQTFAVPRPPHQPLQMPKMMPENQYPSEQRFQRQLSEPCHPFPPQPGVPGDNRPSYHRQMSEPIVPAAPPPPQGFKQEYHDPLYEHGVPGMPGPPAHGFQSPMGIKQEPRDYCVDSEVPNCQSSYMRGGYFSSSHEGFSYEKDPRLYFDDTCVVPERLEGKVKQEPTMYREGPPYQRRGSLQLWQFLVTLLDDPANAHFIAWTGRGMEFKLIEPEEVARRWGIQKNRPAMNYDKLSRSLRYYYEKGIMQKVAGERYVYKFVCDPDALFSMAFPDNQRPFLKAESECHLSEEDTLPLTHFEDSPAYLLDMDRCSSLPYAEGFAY
Sequence of ETV6 (P41212 whole entry): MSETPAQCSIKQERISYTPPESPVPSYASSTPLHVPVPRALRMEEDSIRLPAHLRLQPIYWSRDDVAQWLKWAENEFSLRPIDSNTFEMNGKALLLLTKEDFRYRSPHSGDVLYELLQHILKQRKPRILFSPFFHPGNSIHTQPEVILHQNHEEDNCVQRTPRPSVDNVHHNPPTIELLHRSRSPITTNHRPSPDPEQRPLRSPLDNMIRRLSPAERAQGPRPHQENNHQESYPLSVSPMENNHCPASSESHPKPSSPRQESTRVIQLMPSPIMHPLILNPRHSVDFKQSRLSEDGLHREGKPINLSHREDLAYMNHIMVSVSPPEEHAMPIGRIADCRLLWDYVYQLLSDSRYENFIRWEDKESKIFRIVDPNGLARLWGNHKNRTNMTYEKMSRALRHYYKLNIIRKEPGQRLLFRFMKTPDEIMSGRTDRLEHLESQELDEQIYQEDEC
Sequence of ELF4 (Q99607 whole entry): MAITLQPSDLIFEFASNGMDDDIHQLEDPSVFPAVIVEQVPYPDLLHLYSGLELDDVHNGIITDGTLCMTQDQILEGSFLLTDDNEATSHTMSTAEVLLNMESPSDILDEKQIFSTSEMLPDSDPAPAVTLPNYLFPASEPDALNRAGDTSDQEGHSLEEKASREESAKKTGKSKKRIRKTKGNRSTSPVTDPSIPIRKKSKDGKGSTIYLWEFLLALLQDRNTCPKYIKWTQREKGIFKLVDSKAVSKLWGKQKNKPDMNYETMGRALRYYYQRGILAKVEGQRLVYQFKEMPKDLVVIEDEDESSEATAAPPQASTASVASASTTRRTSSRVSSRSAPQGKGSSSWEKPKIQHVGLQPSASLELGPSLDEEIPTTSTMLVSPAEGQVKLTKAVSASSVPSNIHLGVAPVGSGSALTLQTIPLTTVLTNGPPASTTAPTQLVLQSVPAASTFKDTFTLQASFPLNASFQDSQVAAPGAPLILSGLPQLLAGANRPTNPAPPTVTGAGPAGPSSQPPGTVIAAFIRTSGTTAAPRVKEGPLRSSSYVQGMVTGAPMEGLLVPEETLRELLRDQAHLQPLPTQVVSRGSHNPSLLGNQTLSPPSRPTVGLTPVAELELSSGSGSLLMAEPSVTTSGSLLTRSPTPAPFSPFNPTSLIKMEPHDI
Sequence of ETV1 (P50549 whole entry): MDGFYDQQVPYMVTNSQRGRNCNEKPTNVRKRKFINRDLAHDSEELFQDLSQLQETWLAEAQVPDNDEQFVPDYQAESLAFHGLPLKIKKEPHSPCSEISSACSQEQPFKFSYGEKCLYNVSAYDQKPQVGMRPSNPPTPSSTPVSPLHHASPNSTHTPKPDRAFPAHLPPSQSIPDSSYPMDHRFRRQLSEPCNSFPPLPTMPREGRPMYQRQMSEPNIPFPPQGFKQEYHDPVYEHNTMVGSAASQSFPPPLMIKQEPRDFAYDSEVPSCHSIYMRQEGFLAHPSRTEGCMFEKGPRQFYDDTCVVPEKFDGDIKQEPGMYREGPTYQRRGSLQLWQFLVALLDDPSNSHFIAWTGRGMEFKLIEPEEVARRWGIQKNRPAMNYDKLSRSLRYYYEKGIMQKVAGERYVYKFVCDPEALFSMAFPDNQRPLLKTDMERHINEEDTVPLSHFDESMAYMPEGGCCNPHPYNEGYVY
Sequence of CRX (O43186 whole entry): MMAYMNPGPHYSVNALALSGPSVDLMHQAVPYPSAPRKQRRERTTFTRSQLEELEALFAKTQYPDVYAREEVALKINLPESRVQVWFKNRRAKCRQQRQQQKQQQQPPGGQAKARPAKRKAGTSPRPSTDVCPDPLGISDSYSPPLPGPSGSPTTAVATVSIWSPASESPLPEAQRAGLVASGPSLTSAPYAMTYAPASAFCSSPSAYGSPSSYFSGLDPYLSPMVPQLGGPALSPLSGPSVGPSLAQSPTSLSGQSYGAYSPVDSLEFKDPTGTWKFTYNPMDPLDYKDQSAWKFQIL
Sequence of HSF1 (Q00613 whole entry): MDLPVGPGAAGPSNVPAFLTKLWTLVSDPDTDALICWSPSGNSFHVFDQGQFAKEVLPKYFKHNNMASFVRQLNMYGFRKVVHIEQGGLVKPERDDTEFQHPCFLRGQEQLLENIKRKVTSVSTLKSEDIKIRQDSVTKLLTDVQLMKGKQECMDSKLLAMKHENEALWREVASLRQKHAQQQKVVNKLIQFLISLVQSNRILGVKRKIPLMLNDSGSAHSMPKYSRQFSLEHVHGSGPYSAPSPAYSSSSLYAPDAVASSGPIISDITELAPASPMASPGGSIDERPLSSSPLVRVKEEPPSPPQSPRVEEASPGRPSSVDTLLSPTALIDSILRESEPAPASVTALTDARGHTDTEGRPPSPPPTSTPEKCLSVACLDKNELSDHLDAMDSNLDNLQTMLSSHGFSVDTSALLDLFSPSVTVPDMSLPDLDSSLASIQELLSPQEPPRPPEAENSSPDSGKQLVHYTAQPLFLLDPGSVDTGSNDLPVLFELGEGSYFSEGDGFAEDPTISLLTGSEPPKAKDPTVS

Sequence: TACAAG
- binding signal [1]: 1.01 fold enrichment (6-mer frequency, TF over GST control)
- binding signal [2]: 1.15 fold enrichment (6-mer frequency, TF over GST control)
- binding signal [3]: 1.07 fold enrichment (6-mer frequency, TF over GST control)
- binding signal [4]: 1.17 fold enrichment (6-mer frequency, TF over GST control)
- binding signal [5]: 1.1 fold enrichment (6-mer frequency, TF over GST control)
- binding signal [6]: 1.16 fold enrichment (6-mer frequency, TF over GST control)
- binding signal [7]: 1.03 fold enrichment (6-mer frequency, TF over GST control)
- binding signal [8]: 1.23 fold enrichment (6-mer frequency, TF over GST control)
- binding signal [9]: 1.11 fold enrichment (6-mer frequency, TF over GST control)
- binding signal [10]: 1.06 fold enrichment (6-mer frequency, TF over GST control)
- binding signal [11]: 1.1 fold enrichment (6-mer frequency, TF over GST control)
- binding signal [12]: 1.05 fold enrichment (6-mer frequency, TF over GST control)
- binding signal [13]: 1.1 fold enrichment (6-mer frequency, TF over GST control)
- binding signal [14]: 1.1 fold enrichment (6-mer frequency, TF over GST control)
- binding signal [15]: 1.02 fold enrichment (6-mer frequency, TF over GST control)
- binding signal [16]: 1.06 fold enrichment (6-mer frequency, TF over GST control)
- binding signal [17]: 1.02 fold enrichment (6-mer frequency, TF over GST control)
- binding signal [18]: 1.04 fold enrichment (6-mer frequency, TF over GST control)
